This passage reports growth results from PubChem BioAssay (NCI).

Structures are written as SMILES. The panel holds about 83,000 compounds, 20% with a hit somewhere; the sample as a whole holds those more often.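 A percent growth of 40 corresponds to 60% growth inhibition; 0 means no net growth; -100 means all cells died. Active threshold: below 10.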 Values without a mark were called inactive. The source made the active and inactive calls.

In the test the test system is M14 melanoma. As to the kind of experiment: NCI-60 one-dose screen, 48 h (100 = growth as untreated, 0 = no growth, -100 = all killed). The settings on record: 10 µM unless noted. The protocol:
Growth inhibition of the M14 human tumor cell line is measured as a screen for anti-cancer activity. Cells are grown in 96 well plates and exposed to the test compound for 48 hours. Compounds are tested at a single concentration, which is 10^-5 M for most compounds. The reported endpoint is percent growth (GI% or GIPRCNT), where numbers from 0 - 100% represent growth inhibition, and numbers from -100% - 0 represent cell death. For example, a value of 40 represents 60% growth inhibition. A value of 0 means no net growth occurred over the course of the experiment. A value of -40 indicates 40% of cells at the beginning of the experiment died by the end of the experiment. A value of -100 means all cells are dead at the end of the experiment.
NCI-60 Human Tumor Cell Lines Screen was performed using the standard one-dose NCI protocol, which is described in more detail at https://dtp.cancer.gov/discovery_development/nci-60/default.htm.
Compounds with GIPRCNT values below 10 were considered active. Activity score was based on GIPRCNT using the following formula: […]
Score is 0 for GIPRCNT values of 100 or above, 50 for GIPRCNT values of 0, and 100 for GIPRCNT values of -100.
Turning to `COc1ccc(C(=O)/C=C/c2sc(Cl)nc2Cl)cc1`, the growth was 6.12% (active).
As for `COc1ccc2[nH]c(-c3ccccc3)c(/C=C(\C#N)S(=O)(=O)c3ccccc3)c2c1`, the growth was 42.7%.
The result for `NC[C@@H]1O[C@H](O[C@@H]2[C@@H](CO)OC(O[C@@H]3[C@@H](O)[C@H](N)C[C@H](N)[C@H]3OC3O[C@H](CN)[C@@H](O)[C@H](O)[C@H]3N)[C@@H]2O)[C@H](N)[C@@H](O)[C@@H]1O` (stereo not given in full) reads 104%.
For the molecule `COc1cc(C(=O)N/N=C/c2cc3cc(OCc4ccccc4)ccc3nc2OC)cc(OC)c1OC`, the growth was 83.4%.
The result for `CCc1cccc2c3c(sc12)C(c1ccc(F)cc1)C(C#N)=C(N)O3` (stereo not given) reads 19.2%.
For the molecule `Cc1ccc(C(=O)NN2C(=O)CSC2c2ccc(Cl)cc2)cn1` (stereo not given), the growth is 97.8%.
For `COc1cc2cc(Oc3ccc(NC(=O)Nc4ccc(F)c(C(F)(F)F)c4)cc3)c(C)nc2cc1OCCN1CCOCC1`, the growth was 16.7%.
For the molecule `COc1cc(C(=O)/C=C/c2ccc(OCCCCCC[P+](c3ccccc3)(c3ccccc3)c3ccccc3)cc2)cc(OC)c1OC`, the growth was -55.8% (active).
As for `CN1CCN(c2ccc(-c3ccc4ncc(C#N)c(Nc5ccc(F)c(Cl)c5)c4c3)cc2)CC1`, the growth is -33.5% (active).
The result for `O=[N+]([O-])c1ccc(Oc2nc(Nc3ccc(O[C@H]4CO[C@H]5[C@@H]4OC[C@@H]5O)c(Cl)c3)ncc2F)c(Cl)c1` reads 23.9%.
The result for `Cc1nc(/N=C(\N)NC(=O)Nc2cccc(Cl)c2)sc1C` reads 50.5%.
With `Cc1c(C(=O)NCCCc2ccccc2)sc2ncc(-c3ccc(Br)cc3)n12`, the growth was 100%.
For the molecule `COc1cc(Nc2cn[nH]c2-c2ccc(Cl)cc2)cc(OC)c1OC`, the growth is 8.84% (active).
Regarding `O=[N+]([O-])c1ccc(Cl)c(-c2cc(CCCCO)on2)c1`, the growth is 110%.
For `c1ccc(-c2nc3nonc3nc2-c2ccccc2)cc1`, the growth is 84.9%.
The result for `Cc1ccc(-c2nn(C)c(=O)c3noc(-c4ccc(C)cc4)c23)cc1` reads 21.6%; that for `COc1ccc(C(Cc2ccccc2)NCCN2CCOCC2)cc1` (stereo not given), 90.6%.
The result for `C=C(C)[C@@H]1CC[C@]2(N=C=O)CC[C@]3(C)[C@H](CC[C@@H]4[C@@]5(C)Cc6c([nH]c7ccccc67)C(C)(C)[C@@H]5CC[C@]43C)[C@@H]12` reads 70.5%; that for `COc1ccc(-c2cnc3ccccc3n2)cc1`, 100%; that for `CC[C@H](C)C(=O)O[C@H]1CCC=C2C=C[C@H](C)[C@H](CC[C@@H]3CC=CC(=O)O3)[C@H]21`, 76.4%.
With `CCc1ccc(Oc2c(-c3ccc(OCc4ccc(Cl)cc4)cc3O)nn(C)c2C(F)(F)F)cc1`, the growth is 1% (active).
The result for `O=C(O)CCC(=O)Nc1nnc(-c2ccccc2)s1` reads 102%.
`Nc1nc2ccccc2c2c(=O)c3cc(F)ccc3sc12`: the growth was 99.6%.
The result for `CCCCCCn1c(-c2ccc(C(=O)O/N=C(\N)c3ccc(OC)cc3)cc2)nc(-c2ccccc2)c1-c1ccccc1` reads 40.9%; that for `COc1ccc(/C=C(\C#N)n2nnc3c(F)cccc32)cc1`, -16.2% (active); that for `Brc1c[n+](Cc2ccc3ccccc3c2)cn1Cc1ccc2ccccc2c1`, 1.8% (active).
For the molecule `Cc1ccc(C(=O)N/N=C/c2cccc(Oc3ccccc3)c2)cn1`, the growth is 50%.
The result for `N#Cc1c(-c2ccc(Cl)cc2)nc(NCCO)[nH]c1=O` reads 94.6%; that for `CCOC(=O)Nc1ccc(C(=O)/C=C/c2ccccc2)cc1`, 79.2%; that for `CCOC(=O)C1=C(N)Oc2c(sc3c(CC)cccc23)C1c1ccc(F)cc1` (stereo not given), 38.2%.
The result for `CCOC(=O)C1=C(N)Oc2c(sc3c(C)cccc23)C1c1ccc(F)cc1` (stereo not given) reads 10.6%; that for `Clc1ccc2c(c1)N(CCCN1CCCC1)c1ccccc1S2`, -47% (active); that for `CCCCNC(=O)Oc1ccc(/C(=C(\C)c2ccc(Cl)cc2)c2ccc(OCCN(CC)CC)cc2)cc1`, 22.6%.
The result for `CS(=O)(=O)N(c1cc(-c2ccc3ncnc(Nc4ccc(F)c(Cl)c4)c3c2)cnc1Cl)S(C)(=O)=O` reads 43.6%; that for `O=[N+]([O-])c1ccccc1NCSc1ccc(Cl)cc1`, 102%.
Consider `Cc1ccc(-c2nc(N3CCN(C(=O)Nc4ccc(Cl)c(C(F)(F)F)c4)CC3)c3ccccc3n2)cc1`, for which the growth is 73.8%.
The result for `OC(COc1ccccc1Cl)CN1CCN(c2cccc(Cl)c2)CC1` (stereo not given) reads 98.1%; that for `O=C(O)c1cn(C2CC2)c2cc(N3CCN(C(=O)Nc4nc(-c5ccc(Cl)cc5)cs4)CC3)c(F)cc2c1=O`, 18.2%; that for `CCCCn1c(-c2ccc(C(=O)O/N=C(\N)c3ccc(OC)cc3)cc2)nc(-c2ccccc2)c1-c1ccccc1`, 51.3%.
The result for `NC(=O)Nc1ccc2ncnc(Nc3ccc(Cl)cc3)c2c1` reads 107%.
